Only some compounds are listed: those with a hit (about 2.9% of all), similar ones and a draw of the others.
NadD inh = inhibitors of Staphylococcus aureus NadD; 0.78% of 360,000 active; purified NadD enzyme, colorimetric absorbance read-out; inhibition, % at 20 µM; AID 602399; in the data active means inhibition above about 26%
Exocytosis inh = blocks lytic granule exocytosis; AID 651702; 0.66% of 360,000 active; TALL-104 LAMP-1 surface exposure, flow cytometry; cells stimulated with thapsigargin and PMA; inhibition, % at 10 µM;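 active means inhibition above about 55%, limit read from the data; inconclusive means no clear call, values can overlap the other calls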
GRK2 inh = inhibitors of human GRK2 displacing RNA aptamer; P25098; bead flow cytometry, FAM-aptamer displacement from GRK2; inhibition of aptamer binding, % at 10 µM; 0.59% of 330,000 active;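 active means inhibition of aptamer binding above 40%, roughly 3 SD of noise, on plates passing a quality check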;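 further: median bead fluorescence of bound FAM aptamer so fluorescent compounds give negative values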
Target sequence (P25098 whole entry, looked up): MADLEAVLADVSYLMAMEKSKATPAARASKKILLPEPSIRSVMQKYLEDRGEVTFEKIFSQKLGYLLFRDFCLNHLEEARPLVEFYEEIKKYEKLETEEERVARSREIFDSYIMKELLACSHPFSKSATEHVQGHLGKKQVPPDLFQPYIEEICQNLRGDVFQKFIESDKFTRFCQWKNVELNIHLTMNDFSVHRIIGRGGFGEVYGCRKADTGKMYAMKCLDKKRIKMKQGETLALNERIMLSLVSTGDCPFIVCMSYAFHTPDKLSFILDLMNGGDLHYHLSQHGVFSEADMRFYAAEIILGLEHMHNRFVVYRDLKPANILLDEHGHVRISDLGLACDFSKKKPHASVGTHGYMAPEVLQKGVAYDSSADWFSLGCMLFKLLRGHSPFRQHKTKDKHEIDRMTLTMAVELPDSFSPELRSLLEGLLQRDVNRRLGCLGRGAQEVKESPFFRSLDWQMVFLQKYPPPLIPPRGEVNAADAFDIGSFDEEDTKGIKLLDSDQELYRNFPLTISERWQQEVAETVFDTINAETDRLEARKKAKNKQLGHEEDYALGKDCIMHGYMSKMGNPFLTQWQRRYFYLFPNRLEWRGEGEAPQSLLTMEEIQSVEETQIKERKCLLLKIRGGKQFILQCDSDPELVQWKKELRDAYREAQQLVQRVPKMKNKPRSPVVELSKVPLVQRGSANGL
Beta2AR agonist = human beta-2 adrenergic receptor agonism by FAP; 0.43% of 340,000 active; P07550; Am2.2-beta2AR cells, FAP receptor internalization, flow cytometry; response, % (test concentration not listed);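 active means response above a set limit, near 3 SD of response in nonfluorescent compounds, cut at about 42% in these data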
PP1 counter = counter-screen for PP5 inhibitors: inhibitors of human PP1-alpha. 0.9% of 320,000 active. purified PP1alpha, OMFP fluorescence. AID 2235. P62136. inhibition, % at 6.7 µM;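 active means inhibition above the mean inhibition of all tested compounds plus 3 SD, computed separately for each screening campaign, cut at about 15% in these data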
GRK2 CP1 = confirmation of human GRK2 inhibitors displacing RNA aptamer. shares compounds with GRK2 inh. bead-bound GRK2, FAM-aptamer displacement, flow cytometry. aptamer displacement, % at 10 µM. 4% of 2,000 active;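 active means aptamer displacement above 40%, near three times the noise of non-fluorescent compounds, on plates passing quality checks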;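 further: negative values mostly reflect intrinsic compound fluorescence rather than true enhancement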
FAM quench CP1 = quenches fluorescent RNA aptamer, GRK2 hit artifact. AID 504580. Carboxyfluorescein RNA aptamer on beads, flow cytometry quenching; hits give low values. 2,000 tested, under 10 active. fluorescence response (% of DMSO), % at 10 µM. shares compounds with GRK2 inh;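 active means compounds that quench the bead-bound fluorescent RNA probe, cutting fluorescence to under half of the solvent control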;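 further: counterscreen run without GRK2 so only probe quenching by compound is measured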
GRK2 CP2 = confirmation of human GRK2 inhibitors binding RNA aptamer site; 360 tested, under 10 active; inhibition of aptamer binding, % at 10 µM; shares compounds with GRK2 inh; bead-bound GRK2, FAM-aptamer displacement, flow cytometry; AID 504782;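 active means inhibition of aptamer binding above 40%, about triple the noise seen with nonglowing compounds, on plates passing quality control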;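 further: negative values mostly come from compounds that fluoresce themselves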
FAM quench CP2 = quenches fluorescent RNA aptamer, GRK2 hit artifact; shares compounds with GRK2 inh; carboxyfluorescein RNA aptamer beads, flow cytometry quenching; hits give low values; 360 tested, under 10 active; fluorescence response vs DMSO, % at 10 µM; AID 588494;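 active means response vs DMSO under 50%, meaning signal dropped by over half, treated as fluorescence quencher; inconclusive means no clear call, values can overlap the other calls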;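 further: labelled aptamer on streptavidin beads without GRK2 as a quench counter-screen; 100% = bead fluorescence of DMSO wells and lower means quenching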
* hit, by the source's call; ? = inconclusive; · = no result shown.

SMILES | NadD inh | Exocytosis inh | GRK2 inh | Beta2AR agonist | PP1 counter | GRK2 CP1 | FAM quench CP1 | others
Cc1nc(NC(=O)COC(=O)C2=NNC(=O)CC2)c(Cl)cc1Cl | -2.4 | -3.0 | 55.0* | 3.1 | 2.6 | -0.3 | 93.8
Cc1cc([N+](=O)[O-])cnc1N1CCOCC1 | -1.9 | -1.2 | 88.0* | 5.9 | 2.0 | 1.4 | 115.5
COc1ccccc1NC(=O)CCC(=O)OCc1ccc(Cl)cc1 | -8.1 | 0.4 | 97.0* | 1.9 | -0.3 | 2.0 | 111.5
Cc1ccc(/C=C2/SC(=S)N(CC(=O)Nc3ncc(Cc4ccc(C)cc4)s3)C2=O)cc1 | 25.0 | -0.5 | 0.0 | -4.8 | 2.1 | · | ·
O=[N+]([O-])c1ccccc1/C=N/Nc1nc(N2CCCC2)nc(N2CCCC2)n1 | 1.5 | -15.6 | 59.0* | -0.7 | 0.4 | -0.5 | 91.1
O=C(Cc1ccc(F)cc1)N/N=C/c1ccncc1 | 0.2 | -4.9 | 11.0 | 2.7 | -3.1 | · | ·
Nn1c(SCC(=O)NC2CCCCC2)nnc1-c1ccccc1F | -1.8 | -1.6 | 0.0 | -28.2 | -4.3 | · | ·
O=C(Nc1ccccc1C(=O)Nc1ccc(Br)cn1)c1ccccc1Cl | -6.5 | 11.4 | 44.0* | -2.8 | 3.1 | · | · | GRK2 CP2=15.9;FAM quench CP2=100.0
O=C(O)C1C2C=CC(C2)C1C(=O)Nc1ccc2c(c1)OCCO2 (centres undefined) | 1.9 | 1.8 | 3.0 | -3.3 | 0.6 | · | · | GRK2 CP2=7.5;FAM quench CP2=107.0
O=C(NCc1ccc2c(c1)OCO2)c1ccc(CSCc2ccc(Cl)cc2)o1 | -3.2 | 5.3 | 51.0* | -6.5 | 1.3 | · | · | GRK2 CP2=-21.9;FAM quench CP2=105.0
COc1ccccc1S(=O)(=O)Cc1ccc(C(=O)NC(C)c2ccc3c(c2)OCCO3)o1 (centres undefined) | 5.8 | -2.0 | 2.0 | -3.8 | -7.8 | 0.8 | 98.7
CCN(C(=O)CN1c2ccccc2CC1C)c1c(N)n(Cc2ccccc2)c(=O)[nH]c1=O (centres undefined) | 4.5 | 2.2 | 1.0 | -6.4 | -3.3 | 4.2 | 95.0
O=C(NCc1ccccn1)C1COc2ccccc2O1 (centres undefined) | -2.5 | -1.2 | 90.0* | -4.9 | -3.4 | 3.4 | 89.4
Cc1ccc(/C=C/C(=O)NCCc2c[nH]c3ccccc23)o1 | -5.4 | 2.2 | 94.0* | 5.8 | -2.8 | -0.1 | 100.6
CC(=O)N/N=C/c1ccc(OCCOc2ccc(Br)cc2)cc1 | -2.3 | -5.1 | 0.0 | -10.2 | 2.3 | · | ·
Cc1ccc(NC(=O)c2cccc(S(=O)(=O)N3CCN(c4ccccc4)CC3)c2)nc1 | 2.5 | -5.6 | 100.0* | -1.3 | -1.3 | -2.2 | 99.8
COc1ccc(CC(=O)NCCN2CCOCC2)cc1 | -1.2 | -4.5 | 32.0 | -10.2 | -2.2 | 3.3 | 100.6
CCN(CC)CCNC(=S)N1CCn2c(nc3ccccc32)C1 | -10.1 | -1.4 | 0.0 | -13.8 | -3.8 | · | ·
COc1ccc(CNC[C@H]2O[C@@H](n3ccc(=O)[nH]c3=O)[C@H](O)[C@@H]2O)cc1 | -5.3 | -0.9 | · | · | · | · | ·
C=CCOc1c(CNC2CCCC2)cc(Cl)cc1OC | -3.2 | -2.8 | 87.0* | 0.5 | -3.0 | -1.9 | 102.4
CCOC(=O)C(=C1Nc2ccccc2N1)n1c(-c2cccnc2)nc2ccccc21 | -3.3 | 11.4 | · | · | · | · | ·
COc1cccc(OC)c1OC(=O)C1CC(=O)N(c2ccc3c(c2)OCCO3)C1 (centres undefined) | 6.5 | -8.1 | 2.0 | 6.8 | · | · | · | GRK2 CP2=30.4;FAM quench CP2=104.0
O=C(NCC(=O)N1CCCCCC1)c1ccc(Br)cc1 | -0.2 | -2.1 | 2.0 | 1.7 | 1.0 | · | ·
COCOCCn1cc(CN2CCS(=O)(=O)N(Cc3ccc(-c4ccccc4)cc3)C(C(C)C)C2=O)nn1 (centres undefined) | -12.7 | 5.3 | · | · | · | · | ·

Screening data from PubChem BioAssay.
